Results filed as inconclusive are left out. Entries that show only a call come without a potency. Active and inactive are the calls of the source. The call rests on the fitted dose curve; in most records, active means well fitted inhibition curve with a large enough effect; inconclusive means small, poorly fitted or top-dose-only effect; inactive means no such curve, though single readings can be large or run the other way.
Experiment: Confirmatory fluorescence-based thiol-reactive (MSTI) qHTS assay for identification of artifact compounds
Settings: MSTI thiol-reactivity probe, 1 h; series mostly up to 39.2 µM
Procedure, shortened: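 Concentration–response testing used 4 uM MSTI. Signal read at Ex 525/Em 598 nm after one hour in darkness at ambient temperature.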
Potency means the concentration at half of the fitted maximal effect.

| SMILES | Potency |
| --- | --- |
| O=c1c2ccccc2nc2sc(NS(=O)(=O)c3ccc4c(c3)CCC4)nn12 | inactive |
| CC1CCc2noc(NC(=O)c3ccc([N+](=O)[O-])cc3)c2C1 (stereo unspecified) | 2.44 µM (active) |
| Cc1cc(C(=O)N2CCN(c3cccc(Cl)c3)CC2)c2c(C)nn(-c3ccccc3Cl)c2n1 | inactive |
| Cc1ccc2cccc(NS(=O)(=O)c3ccccc3[N+](=O)[O-])c2n1 | 4.33 µM (active) |
| COc1ccc(NC(=O)N2CCc3c(sc4c3CCCC4)C2c2ccccc2OC)cc1 (stereo unspecified) | inactive |
| Ic1ccc(Nc2nc(NCCN3CCOCC3)nc(N3CCOCC3)n2)cc1 | inactive |
| Nc1ccc(F)cc1F | inactive |
| CCC(Sc1ncc(S(=O)(=O)c2ccc(Cl)cc2)c(=O)[nH]1)C(=O)Nc1ccc(OC)cc1 (stereo unspecified) | inactive |
| O=C(NCc1ccccc1)C1(C(F)(F)F)C/C(=C\CCO)CCCO1 (stereo unspecified) | inactive |
| CCCCn1c(-c2ccc(C)cc2)c(C)n2c3c(=O)n(C)c(=O)n(C)c3nc12 | inactive |
| O=C(Nc1ccc2oc(-c3cccc4c(Br)cccc34)nc2c1)c1cccnc1 | inactive |
| COc1cc(O)c2c(c1)oc(=O)c1c3cc(O)c(O)cc3oc21 | 1.09 µM (active) |
| O=C(CSc1nccn1C1CCCC1)Nc1ccc(C(F)(F)F)cc1 | inactive |
| COC(=O)c1ccc(NC(=O)CC2C(=O)N(c3ccccc3)C(=O)N2Cc2ccco2)cc1 (stereo unspecified) | inactive |
| O=S(=O)(O)c1ccc(N=Nc2c(O)ccc3cc(S(=O)(=O)O)ccc23)cc1 | 6.12 µM (active) |
| COc1ccc(-c2cc(C(F)(F)F)n3nc(-c4ccc(Cl)cc4)cc3n2)cc1OC | inactive |
